# Compounds with a hit are over-represented: about 4.3% of the library has one in this group of screens.
# BoNT F protease: BoNT F light chain protease inhibition | Multiplex microsphere protease cleavage assay, flow cytometry | inhibition, % at 10 µM | 0.22% of 360,000 active | AID 588497; in the data active means inhibition above about 35%, passing the limit was not always enough; inconclusive means no clear call, values can overlap the other calls; further: plate controls were buffer without enzyme for full effect and enzyme alone for no effect
# PfHsp40 yeast: restores yeast growth despite PfHsp40 toxicity; growth rescue, % at 12.5 µM; S. cerevisiae expressing PfHsp40, growth rescue, ATP luminescence; 0.68% of 340,000 active; in the data active means growth rescue above about 28%, passing the limit was not always enough; inconclusive means no clear call, values can overlap the other calls;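 further: yeast W303a lacking pdr1 and pdr3 grown in galactose medium; growth measured after three days at 30 °C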
# BoNT A protease: BoNT A light chain protease inhibition; multiplex microsphere protease substrate cleavage, flow cytometry; inhibition, % at 10 µM; 0.17% of 360,000 active; AID 588499; further: plate controls were buffer without enzyme for full effect and enzyme alone for no effect
# Anthrax LF prot: anthrax lethal factor protease inhibition; AID 588501; multiplex microsphere protease cleavage assay, LF; inhibition, % at 10 µM; 0.12% of 360,000 active; further: plate controls were buffer without enzyme for full effect and enzyme alone for no effect
# MazF activator: MazEF (E. coli) toxin RNase activation. FAM/BHQ RNA-DNA oligo cleavage fluorescence, 5 h. activation, % at 20 µM. 0.32% of 350,000 active. AID 504720; in the data active means activation above about 50%
# Target sequence (P0AE70 whole entry, looked up): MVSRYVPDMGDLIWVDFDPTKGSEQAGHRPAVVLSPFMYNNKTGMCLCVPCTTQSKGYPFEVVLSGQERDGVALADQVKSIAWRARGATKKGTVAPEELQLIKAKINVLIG
# Bead autofluor: counter-screen for toxin protease inhibitors: compound fluorescence. compound autofluorescence counterscreen, microsphere flow cytometry; active compounds read high. fluorescence intensity (test concentration not listed). 3.1% of 360,000 active. AID 624483; in the data active means fluorescence intensity above about 16000; inconclusive means no clear call, values can overlap the other calls
# Active calls of the source: *; ? = inconclusive; . = no result given. Unless noted, no stated cut-off is given here; in the data, active means inhibition above about 30%; inconclusive means no clear call, values can overlap the other calls; inactive means below that.
SMILES,BoNT F protease,PfHsp40 yeast,BoNT A protease,Anthrax LF prot,MazF activator,Bead autofluor
COCC(=O)Nc1nc2n(n1)C(c1ccccc1Cl)CC(c1ccc(OC)cc1)N2 (stereo not drawn),0.1,0.1,0.9,0.6,11.7,20336*
Cc1ccc(NC(=O)Cn2cccc2)cc1Cl,-2.0,0.0,0.1,-2.2,-10.8,9675
O=C1CSc2ccc(C(=O)N3CCN(c4ccccn4)CC3)cc2N1,-7.3,4.9,?,-2.2,6.5,25914*
CCC(=O)c1ccc(OCC(=O)OCC(=O)NCCCc2ccccc2)cc1,.,-0.7,.,.,2.6,.
O=C(NCc1cccs1)C1CCCN1S(=O)(=O)c1ccccc1F (stereo not drawn),-0.5,0.3,?,-2.6,-4.9,19819*
O=C(NCCO)/C(=C/c1ccc(Br)cc1)NC(=O)c1cccs1,-0.3,0.2,-2.1,-0.7,2.5,23982*
COc1ccc(CCNC(=O)CSc2nc3ncccc3[nH]2)c(OC)c1,16.0,-0.5,9.7,5.0,-1.8,3893
CCCCNc1c(-c2ccc(SC(C)CC)cc2)nc2cnccn12 (stereo not drawn),-6.9,860.1*,-0.4,-11.1,-17.8,3627
O=C(Cc1ccccc1)Nc1ccc2c(c1)C(=O)N(CC1CCCO1)C2=O (stereo not drawn),0.2,0.5,0.3,1.4,9.3,2195
COc1ccccc1NC(=O)Nc1ccccc1C(=O)NCCCN1CCOCC1,?,-0.7,?,5.5,4.6,3607
Cc1ccc(OCC(=O)NC(=S)Nc2ccc(S(=O)(=O)Nc3cc(C)on3)cc2)c(Br)c1,-13.2,73.4*,-0.3,0.2,2.3,6128
Cc1cc(C)cc(SCc2noc(C(=O)NCCCN3CCOCC3)c2C(=O)NCCCN2CCOCC2)c1,2.0,11.8,0.0,-3.1,5.5,2969
CSc1nc2ccc(Nc3nc(N4CCOCC4)nc(N4CCOCC4)n3)cc2s1,-0.7,-1.4,-0.6,-2.7,3.8,23477*
CC1=C(C(=O)OC(C)C)C(c2cn(-c3ccccc3)nc2-c2cccs2)NC(=O)N1 (stereo not drawn),-1.4,0.7,0.3,0.3,-20.2,1977
COC(=O)c1ccccc1NC(=O)C1CC(c2ccc(F)cc2)=NO1 (stereo not drawn),-0.4,0.1,-0.5,-1.6,6.5,16511*
CCN(CC)C(=O)n1c(Cc2ccccc2)nc2ccccc21,.,-1.2,.,.,1.1,.
O=C(CSc1ncn(-c2ccccc2)n1)NCc1ccccc1,-3.8,0.4,?,0.1,1.8,23754*
O=C1CC2CCCN2C=C1I (stereo not drawn),-8.1,0.6,0.7,-9.2,-30.4,3472
O=C(COc1ccc(S(=O)(=O)NC2CCCCC2)cc1Cl)N1CCN(c2ccccc2)CC1,5.2,2.4,?,-2.7,-1.8,22544*
O=C(c1cccc(S(=O)(=O)N2CCOCC2)c1)N1CCN(c2ccc(F)cc2)CC1,4.7,-0.7,4.5,-4.7,-2.6,21227*
CCC1(C)Cc2c(C#N)c(N)sc(=S)c2CO1 (stereo not drawn),24.3,-0.2,75.0*,41.4*,4.9,4428
CCOC(=O)c1[nH]c2ccc(OC)cc2c1NC(=O)c1nonc1C,-4.7,1.3,-0.2,-7.7,9.3,4476
Cc1ccc(C2=NCC(=O)N(CC(=O)N3CCCCC3)c3sc(C)c(C)c32)cc1,-4.1,0.6,?,-0.3,6.6,23432*
CCOc1ccc(C(NC(=O)CC)c2c(O)ccc3ccccc23)cc1 (stereo not drawn),-28.7,2.7,-0.6,3.3,8.2,4537
c1ccc(OCc2nc3ccccc3[nH]2)cc1,-1.8,-0.1,0.4,-4.6,1.8,22117*
SMILES,BoNT F protease,PfHsp40 yeast,BoNT A protease,Anthrax LF prot,MazF activator,Bead autofluor
CCOC(=O)C1=CC[C@@H](c2cc3cc(OC)ccc3n2C)N(S(=O)(=O)c2ccc(C)cc2)[C@H]1C(=O)OCC,9.9,1.2,-0.3,-4.5,-26.0,3795
C=CCc1c(C)nc(N2CCSCC2)[nH]c1=O,?,0.7,?,12.0,2.4,4253
O=C(CCS(=O)(=O)c1ccc(Cl)cc1)Nc1ccc(N2CCOCC2)cc1,-5.2,0.3,-0.5,-7.9,5.1,5115
CCN(CC)c1c2c(c(C#N)c3nc4ccccc4n13)CCC2,-1.3,-0.6,-0.6,-3.2,26.7,16264*
Cc1ccccc1N1CCN(C2CCCN(C(=O)CCc3c(C)noc3C)C2)CC1 (stereo not drawn),5.1,0.2,1.0,-2.6,5.2,4263
CC1=C(C(=O)Nc2cc(C(=O)N3CCN(c4cccc(C)c4C)CC3)ccc2C)SCCO1,7.7,-0.7,-0.9,-5.0,2.2,5960
C=CCn1c(SCc2ccc(C#N)cc2)nnc1-c1cccc(OC)c1,15.9,-1.6,-0.1,-1.7,12.2,3591
CCc1c(C)nc2nc(SCc3ccccc3)[nH]n2c1=O,19.4,.,0.6,8.1,13.2,3637
COCCn1c(N)c(Sc2ccc(Cl)cc2)c(=O)[nH]c1=O,-5.7,0.8,1.1,1.8,4.7,5406
O=C(O)C1CCCCC1C(=O)Nc1cccc2ccccc12 (stereo not drawn),6.0,0.0,5.5,-5.8,-1.9,20285*
N=c1c[n+](N2CCOCC2)[n-]o1,3.7,-0.9,1.4,2.8,352.8*,5879
CCN(CC(=O)Nc1ccc(OC)cc1)C(=O)Cc1cccs1,7.6,-2.2,5.1,-0.5,-1.3,4497
CC(C)(C)OC(=O)N1CCC(C(=O)N[C@H](C(=O)O)c2ccccc2)(c2ccccc2)CC1,-4.1,0.9,-2.9,1.2,-1.7,3798
C[C@@H]1CN([C@H](C)CO)C(=O)CCCn2cc(nn2)CO[C@H]1CN(C)C(=O)Cc1ccccc1,2.4,.,0.1,-0.4,-2.5,3712
O=C(NC1CCCC1)c1c(O)nc2sccn2c1=O,6.4,0.3,2.5,-3.5,5.7,5391
Cc1cccc(N2CCN(C(=O)c3ccc(CS(=O)(=O)c4ccccc4C)o3)CC2C)c1 (stereo not drawn),1.3,0.4,?,-1.7,8.6,21673*
C=CCn1c(SCC(=O)Nc2cc(NC(C)=O)ccc2OC)nnc1-c1ccccn1,1.0,-1.3,?,0.5,0.9,19382*
O=C(Nc1ccccc1C(F)(F)F)NC1(C(=O)N2CCOCC2)CCCCC1,13.2,2.5,0.6,-4.1,-12.5,3582
Cc1cc(Cl)ccc1Oc1nc(-c2ccc(F)cc2)ccc1C#N,0.2,-1.8,?,-0.8,7.7,22004*
Cc1ccc(-c2nc(S(=O)(=O)c3ccc(C)cc3)c(SCC(N)=O)o2)cc1,-65.5,-0.7,-34.3,-5.3,3.1,16360*
CNC(=O)C1=NCCCc2cc(OC)c(OC)cc21,-1.2,-0.4,?,-0.2,1.0,20275*
O=C(C1CSC2(c3ccc(F)cc3)CCC(=O)N12)N1CCCCCC1 (stereo not drawn),5.8,1.2,4.7,-13.4,1.6,20230*
O=C(c1cc2c(s1)CCCC2)N1CCN(Cc2ccc3c(c2)OCO3)CC1,-2.6,0.4,-0.1,-0.1,2.4,3181
Cc1ccc(NC(=O)CS(=O)CC(=O)NC(C)CCc2ccco2)cc1Cl (stereo not drawn),-0.1,-0.3,0.9,-1.5,-25.5,23396*
Cc1cc(NCCC(C)C)n2nc(C)c(-c3ccccc3)c2n1,-5.7,-0.3,-2.1,-3.2,-0.9,24144*
